Calls of active or inactive are those of the source. Unless noted, the call rests on the fitted dose curve; in most records, active means well fitted curve in the direction sought with a large enough effect; inconclusive means small, poorly fitted or top-dose-only effect, or another doubt; inactive means no such curve, though single readings can be large; an effect the other way counts as inactive or inconclusive.
Columns and labels:
[1] = target: Estrogen receptor (Homo sapiens) (UniProt P03372); assay: qHTS assay for small molecule antagonists of estrogen receptor alpha signaling (AID 588513; active means well fitted curve in the direction sought with a large enough effect in the signal ratio, with a control signal flat, not every such curve was filed as active; inconclusive means small, poorly fitted or top-dose-only effect, or effect the other way, or a change in a side signal; inactive means no such curve, though single readings can be large or run the other way; the % refers to the signal ratio; further: potency means the concentration at half of the fitted maximal effect)
Chain of Estrogen receptor (Homo sapiens) (P03372 whole entry, looked up): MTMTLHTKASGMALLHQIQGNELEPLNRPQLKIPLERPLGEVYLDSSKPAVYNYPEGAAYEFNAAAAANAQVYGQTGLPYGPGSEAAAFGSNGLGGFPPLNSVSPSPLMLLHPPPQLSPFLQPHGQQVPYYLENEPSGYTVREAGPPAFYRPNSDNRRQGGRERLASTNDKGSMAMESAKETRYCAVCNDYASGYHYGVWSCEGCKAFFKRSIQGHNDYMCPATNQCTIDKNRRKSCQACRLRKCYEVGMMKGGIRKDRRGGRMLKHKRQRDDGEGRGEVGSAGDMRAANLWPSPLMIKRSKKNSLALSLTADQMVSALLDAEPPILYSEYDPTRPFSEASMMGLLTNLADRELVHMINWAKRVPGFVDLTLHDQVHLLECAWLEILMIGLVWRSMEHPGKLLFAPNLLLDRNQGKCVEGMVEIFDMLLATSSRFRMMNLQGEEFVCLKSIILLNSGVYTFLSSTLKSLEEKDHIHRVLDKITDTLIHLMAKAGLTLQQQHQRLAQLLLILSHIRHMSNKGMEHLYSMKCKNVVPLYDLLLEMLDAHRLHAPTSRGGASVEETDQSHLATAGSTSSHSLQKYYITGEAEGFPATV
In short: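 Antagonist-mode qHTS in ER-alpha-UAS-bla HEK 293 cells: compound titration, 0.5nM estradiol for 18 h, CCF4 fluorescence, Hill-derived IC50.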

[2] = target: Vitamin D3 receptor (Homo sapiens) (UniProt P11473); assay: qHTS assay for small molecule antagonists of vitamin D receptor signaling (AID 588541; calls by dose curve; further: potency means the concentration at half of the fitted maximal effect)
Chain of Vitamin D3 receptor (Homo sapiens) (P11473 whole entry, looked up): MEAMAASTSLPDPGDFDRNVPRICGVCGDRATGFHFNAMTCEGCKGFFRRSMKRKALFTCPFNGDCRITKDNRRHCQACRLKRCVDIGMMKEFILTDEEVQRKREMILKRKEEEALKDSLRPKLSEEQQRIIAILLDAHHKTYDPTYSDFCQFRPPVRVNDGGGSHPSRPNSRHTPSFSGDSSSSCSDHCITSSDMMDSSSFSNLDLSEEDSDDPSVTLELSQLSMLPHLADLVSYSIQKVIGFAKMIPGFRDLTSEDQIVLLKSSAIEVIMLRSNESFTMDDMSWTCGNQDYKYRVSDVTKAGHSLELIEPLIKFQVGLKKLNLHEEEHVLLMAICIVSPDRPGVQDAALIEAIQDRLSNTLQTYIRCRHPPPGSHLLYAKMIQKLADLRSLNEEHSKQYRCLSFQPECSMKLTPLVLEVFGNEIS
In short: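 Antagonist-mode beta-lactamase reporter assay: HEK293T VDR-UAS-bla cells were exposed to titrated compound alongside 1-alpha,25-dihydroxyvitamin D3 at 3 nM final for 16 h. Values were normalized to the 50 nM agonist control and DMSO basal, with IC50 and efficacy from Hill equation fits.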

[3] = target: Voltage-gated inwardly rectifying potassium channel KCNH2 (Homo sapiens) (UniProt Q12809); assay: qHTS Assay for Small Molecule Inhibitors of the Human hERG Channel Activity (AID 588834);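 further: top concentration of the series differs between compounds; on the % scale 0 is the no-effect control and ±100 the full control effect; lower thallium flux fluorescence means stronger hERG block; nearly all actives have a fitted effect of over 50% in size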
Chain of Voltage-gated inwardly rectifying potassium channel KCNH2 (Homo sapiens) (Q12809 whole entry, looked up): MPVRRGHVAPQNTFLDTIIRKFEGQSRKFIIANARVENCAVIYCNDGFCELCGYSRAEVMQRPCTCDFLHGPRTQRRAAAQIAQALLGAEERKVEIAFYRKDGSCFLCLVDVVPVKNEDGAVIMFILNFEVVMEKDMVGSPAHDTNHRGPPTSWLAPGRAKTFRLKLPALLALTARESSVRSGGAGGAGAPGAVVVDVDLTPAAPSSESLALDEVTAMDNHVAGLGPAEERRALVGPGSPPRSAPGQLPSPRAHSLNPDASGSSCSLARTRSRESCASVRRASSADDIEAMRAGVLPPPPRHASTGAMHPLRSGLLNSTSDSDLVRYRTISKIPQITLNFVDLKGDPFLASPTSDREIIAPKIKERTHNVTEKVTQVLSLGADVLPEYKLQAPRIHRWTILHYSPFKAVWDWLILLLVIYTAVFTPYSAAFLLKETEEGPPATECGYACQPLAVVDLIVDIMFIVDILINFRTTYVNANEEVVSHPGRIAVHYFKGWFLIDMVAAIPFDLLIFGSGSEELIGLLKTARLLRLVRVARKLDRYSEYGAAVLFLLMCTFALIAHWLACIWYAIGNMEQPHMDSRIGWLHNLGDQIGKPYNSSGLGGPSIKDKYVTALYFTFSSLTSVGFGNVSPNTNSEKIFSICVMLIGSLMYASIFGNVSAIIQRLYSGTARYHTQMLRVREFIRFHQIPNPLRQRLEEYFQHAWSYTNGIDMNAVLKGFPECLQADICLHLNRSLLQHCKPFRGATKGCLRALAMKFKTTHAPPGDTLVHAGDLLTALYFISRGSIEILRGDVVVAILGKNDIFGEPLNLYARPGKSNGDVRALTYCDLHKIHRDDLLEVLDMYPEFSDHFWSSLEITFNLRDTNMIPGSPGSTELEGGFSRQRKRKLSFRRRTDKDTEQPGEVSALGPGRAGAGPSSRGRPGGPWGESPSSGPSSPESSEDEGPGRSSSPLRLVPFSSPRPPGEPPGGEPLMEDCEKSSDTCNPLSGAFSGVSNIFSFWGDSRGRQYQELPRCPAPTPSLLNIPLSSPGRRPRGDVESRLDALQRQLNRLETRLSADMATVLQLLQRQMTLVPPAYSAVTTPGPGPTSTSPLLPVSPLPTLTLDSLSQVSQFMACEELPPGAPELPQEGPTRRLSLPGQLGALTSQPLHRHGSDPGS
In short: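 Blockade is seen as reduced FluxOR thallium-flux fluorescence in U2OS cells expressing hERG from a BacMam construct, in Opti-MEM with 2% FCS. Concentration-response data fitted to the Hill equation for AC50.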

[4] = qHTS assay for small molecule disruptors of the mitochondrial membrane potential - 1 hr assay (AID 651754; calls by dose curve; further: potency means the concentration at half of the fitted maximal effect; nearly all actives have a fitted effect of over 35% in size)
In short: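 Steps: seed HepG2 cells and let attach overnight; pin-transfer compound or vehicle; incubate 1 hr at 37C; add Mito-MPS dye for 30 min; read two-channel fluorescence for monomer and aggregate forms.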

[5] = qHTS assay for small molecule disruptors of the mitochondrial membrane potential - 5 hr assay (AID 651755; calls by dose curve; further: potency means the concentration at half of the fitted maximal effect; nearly all actives have a fitted effect of over 40% in size); settings: JC-1-type ratio dye
In short: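 HepG2, 2,000 cells/well, overnight attach; cpd or DMSO 5 hr, 37C/5% CO2; Mito-MPS 30 min 37C; fluor 490/535 + 540/590 nm.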

[6] = qHTS assay for environmental chemicals that activate the Aryl hydrocarbon Receptor (AhR) signaling pathway (AID 651777); settings: 1A2-DRE human hepatoma cells, luciferase, 24 h; stronger effect = higher value; further: % of control where 0% means no effect; nearly all actives have a fitted effect of over 15% in size
In short: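 Stable CYP1A2 promoter/DRE-luciferase human hepatoma line treated 24 hr; One-Glo luminescence, 30 min RT.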

[7] = target: Peroxisome proliferator-activated receptor alpha (Homo sapiens) (UniProt Q07869); assay: qHTS assay for small molecule agonists of the peroxisome proliferator-activated receptor alpha (PPARalpha) signaling pathway (AID 651778); settings: PathHunter PPARalpha complementation, chemiluminescence, 6 h; stronger effect = higher value; further: % of control where 0% means no effect
Chain of Peroxisome proliferator-activated receptor alpha (Homo sapiens) (Q07869 whole entry, looked up): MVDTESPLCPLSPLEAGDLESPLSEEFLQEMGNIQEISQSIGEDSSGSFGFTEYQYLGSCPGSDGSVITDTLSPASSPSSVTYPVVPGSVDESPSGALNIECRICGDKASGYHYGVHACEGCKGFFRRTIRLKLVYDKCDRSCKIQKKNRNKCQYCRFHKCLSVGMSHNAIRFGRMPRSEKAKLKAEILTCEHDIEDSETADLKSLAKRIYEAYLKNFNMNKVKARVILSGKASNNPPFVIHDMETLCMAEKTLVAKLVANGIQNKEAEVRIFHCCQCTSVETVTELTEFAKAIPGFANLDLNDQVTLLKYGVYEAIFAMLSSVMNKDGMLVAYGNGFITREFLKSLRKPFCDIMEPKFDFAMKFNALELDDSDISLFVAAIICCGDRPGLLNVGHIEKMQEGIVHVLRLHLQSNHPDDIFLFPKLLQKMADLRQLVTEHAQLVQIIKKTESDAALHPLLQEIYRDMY
In short: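 Chemiluminescence from complemented enzyme reported PPARalpha activation in cells after 6 hr of compound treatment at 37 C. The detection reagent was incubated for 60 min at room temperature, and compounds were scored as agonists.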

[8] = target: Nuclear receptor ROR-gamma (Homo sapiens) (UniProt P51449); assay: qHTS assay for small molecule antagonists of the retinoid-related orphan receptor gamma (ROR-gamma) signaling pathway (AID 651802); settings: ROR-gamma antagonist cell reporter assay; further: potency means the concentration at half of the fitted maximal effect; nearly all actives have a fitted effect of over 60% in size
Chain of Nuclear receptor ROR-gamma (Homo sapiens) (P51449 whole entry, looked up): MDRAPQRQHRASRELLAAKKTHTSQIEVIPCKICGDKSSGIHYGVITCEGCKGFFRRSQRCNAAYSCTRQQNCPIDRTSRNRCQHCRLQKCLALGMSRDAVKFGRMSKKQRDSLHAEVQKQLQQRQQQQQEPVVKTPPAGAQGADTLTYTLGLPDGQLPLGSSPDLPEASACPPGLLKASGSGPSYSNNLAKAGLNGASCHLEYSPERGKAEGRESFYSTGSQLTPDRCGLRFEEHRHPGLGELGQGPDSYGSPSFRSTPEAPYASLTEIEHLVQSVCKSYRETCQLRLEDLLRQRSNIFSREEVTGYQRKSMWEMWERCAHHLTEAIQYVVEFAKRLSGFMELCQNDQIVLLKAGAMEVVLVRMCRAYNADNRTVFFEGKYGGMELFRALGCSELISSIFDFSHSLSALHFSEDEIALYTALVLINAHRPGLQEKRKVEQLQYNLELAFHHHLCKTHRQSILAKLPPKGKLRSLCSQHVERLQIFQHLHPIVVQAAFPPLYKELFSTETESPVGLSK
In short: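 Antagonism is scored as a fall in luminescence from a RORE-luciferase reporter in CHO cells expressing ROR under a TET-inducible promoter, measured 16hr after doxycycline induction in the presence of compound.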

[9] = qHTS assay for small molecule antagonists of the retinoid-related orphan receptor gamma (ROR-gamma) signaling pathway - cell viability counter screen (AID 720652; active means well fitted curve in the direction sought with a large enough effect in the repeat runs; inconclusive means weak or mixed curves; inactive means no such curve, though single readings can be large; an effect the other way counts as inactive or inconclusive;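 further: potency means the concentration at half of the fitted maximal effect; compound exposure lasted 16 hr before ATP read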); settings: RORgamma reporter cell line viability counter screen
In short: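 Cytotoxicity is quantified via intracellular ATP (CellTiter-Glo luminescence) in doxycycline-induced CHO ROR response element-luciferase reporter cells treated with compound for 16 hr at 37 C, 5% CO2.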

[10] = qHTS assay for small molecule agonists of the antioxidant response element (ARE) signaling pathway measured by Nrf2-dependant transcriptional activity - cell viability counter screen (AID 720653; active means well fitted curve in the direction sought with a large enough effect in the repeat runs; inconclusive means weak or mixed curves; inactive means no such curve, though single readings can be large; an effect the other way counts as inactive or inconclusive; further: potency means the concentration at half of the fitted maximal effect); settings: ARE-bla HepG2 viability, CellTiter-Glo ATP luminescence, 16 h; max response: stronger effect = lower value
In short: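 Cytotoxicity counter screen: intracellular ATP quantified by CellTiter-Glo luminescence in the same ARE-bla HepG2 plates, after 16 h compound exposure and a 2 h beta-lactamase substrate step.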

[11] = qHTS assay for cell viability of HEK293 cells (AID 743288); settings: ATP luminescence (CellTiter-Glo), 18 h; max response: stronger effect = lower value; further: potency means the concentration at half of the fitted maximal effect; nearly all actives have a fitted effect of over 50% in size
In short: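 Luminescent ATP quantitation served as the viability read-out. Cells (parental HEK293, 2,000/well) received compounds after at least 5 h at 37 C and were exposed for 18 h before a 30 min room-temperature reagent step.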

[12] = qHTS assay for cell viability of the p53RE-bla HCT-116 cell line (AID 743292); further: potency means the concentration at half of the fitted maximal effect; nearly all actives have a fitted effect of over 55% in size
In short: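 Readout: CellTiter-Glo luminescence after 30 min RT. Treatment: compounds in DMSO, 16 h, 37 C. Cells: CellSensor p53RE-bla HCT-116, 4,000/well, preincubated 5 h.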

Furin (Homo sapiens) = Furin (Homo sapiens) (UniProt P09958); assay: Furin counterscreen qHTS for Zika virus inhibitors (AID 1347149);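 further: purified recombinant full-length human furin enzyme at 5 nM; fluorescence gain from furin cutting a BOC-RVRR-AMC peptide substrate over 15 min; top concentration of the series differs between compounds; plate controls were no-inhibitor control for no effect and no-enzyme control for full effect; nearly all actives have a fitted effect of over 70% in size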
Chain of Furin (Homo sapiens) (P09958 whole entry, looked up): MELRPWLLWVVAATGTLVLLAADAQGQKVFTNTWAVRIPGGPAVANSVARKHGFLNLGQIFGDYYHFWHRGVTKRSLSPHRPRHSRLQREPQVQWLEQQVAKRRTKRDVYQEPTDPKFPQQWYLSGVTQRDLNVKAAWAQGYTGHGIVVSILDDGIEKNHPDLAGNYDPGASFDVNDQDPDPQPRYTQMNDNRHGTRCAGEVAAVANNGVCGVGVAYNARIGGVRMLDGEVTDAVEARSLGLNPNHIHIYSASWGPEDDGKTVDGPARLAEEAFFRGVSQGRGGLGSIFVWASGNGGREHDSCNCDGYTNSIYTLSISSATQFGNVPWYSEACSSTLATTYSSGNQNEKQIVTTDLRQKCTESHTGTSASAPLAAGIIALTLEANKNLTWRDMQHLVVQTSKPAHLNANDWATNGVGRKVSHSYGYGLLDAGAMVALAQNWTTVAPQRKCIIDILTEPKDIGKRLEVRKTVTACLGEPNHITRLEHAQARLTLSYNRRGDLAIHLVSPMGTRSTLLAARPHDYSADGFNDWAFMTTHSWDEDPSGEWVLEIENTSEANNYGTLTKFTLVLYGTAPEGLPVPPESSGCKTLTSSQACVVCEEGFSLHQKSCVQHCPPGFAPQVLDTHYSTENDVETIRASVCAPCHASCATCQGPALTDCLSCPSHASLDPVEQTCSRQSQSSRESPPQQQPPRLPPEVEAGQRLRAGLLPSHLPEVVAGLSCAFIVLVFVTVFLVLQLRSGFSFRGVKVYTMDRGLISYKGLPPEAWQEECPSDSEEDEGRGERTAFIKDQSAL
In short: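 Fluorogenic cleavage of BOC-RVRR-AMC (2 microM final, Km ~15 µM) was monitored (ex 340, em 450 nm) at 37C after 15 min RT preincubation of 5 nM furin with compounds in HEPES pH 7.0 buffer with CaCl2 and Triton X-100. Percent inhibition was fitted to a 4-parameter Hill curve.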

[13] = ZIKV-mCherry secondary qHTS for Zika virus inhibitors (AID 1347158); further: top concentration of the series differs between compounds
In short: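 After overnight seeding at 37 °C, Vero cells receive compound and then ZIKV-mCherry (MOI 1). Following 48-72 h infection, cells are fixed, counterstained with Hoechst, and imaged; percent infected cells is derived from an mCherry intensity cut-off of 450 RFU.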

[14] = tested on: Zika virus NS2B-NS3 protease (linked); assay: 384 well plate NINDS AMC confirmatory qHTS for Zika virus inhibitors (AID 1347163); further: potency means the concentration at half of the fitted maximal effect; nearly all actives have a fitted effect of over 50% in size
In short: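 Linked protease 5/30/60 nM final; cpds up to 1 mM final, ~15 min preinc. Substrate Ac-VKTGKR-AMC 30 microM final. RT, dark, 25 min; FI ex 355/em 460; normalized to no-enzyme/no-inhibitor ctrls.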

[15] = tested on: Zika virus NS2B-NS3 protease (linked construct); assay: 384 well plate NINDS Rhodamine confirmatory qHTS for Zika virus inhibitors (AID 1347164); further: potency means the concentration at half of the fitted maximal effect; nearly all actives have a fitted effect of over 65% in size
In short: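 Cleavage of Ac-LKRR-Rhodamine 110 (10 microM final) by linked protease (final 5, 30 or 60 nM) was followed as fluorescence at 485/538 nm after 25 min, room temperature, dark. Compounds preincubated ~15 min.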

[16] = Vero cells viability qHTS for Zika virus inhibitors (AID 1347167); further: on the % scale 0 is the no-effect control and ±100 the full control effect
In short: (§1)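 Compounds were tested in concentration series on cells grown in DMEM containing 4% FBS. After 24 to 48 hours, cellular ATP was measured by luminescence with CellTiter Glo.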

[17] = HepG2 cells viability qHTS for Zika virus inhibitors (AID 1347168); further: potency means the concentration at half of the fitted maximal effect
In short: as §1

[18] = Tertiary RLuc qRT-PCR qHTS assay for Zika virus inhibitors (AID 1347169); further: potency means the concentration at half of the fitted maximal effect; nearly all actives have a fitted effect of over 55% in size
In short: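 Inhibition of ZIKV-RLuc replication in Vero cells, read as Renilla luminescence 1-1.5 hrs after live-cell substrate addition, following 48-72 hrs infection at MOI 1-2 in presence of compound.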

[19] = qHTS assay for small molecule activators of the human pregnane X receptor (PXR) signaling pathway (AID 720659; call rule not given here; further: 0% is about no effect)

O=C1c2c(O)ccc([N+](=O)[O-])c2C(=O)c2c([N+](=O)[O-])ccc(O)c21
inactive: Potency [3] | activation [6] 5.47% | max response [7] -6.07% | Potency (Furin (Homo sapiens)) | Potency [13] | Potency [16] | outcome [19]
active: Potency [1] 14.1 µM [inconclusive] | Potency [2] 22.4 µM | Potency [4] 5.31 µM | Potency [5] 3.76 µM | Potency [8] 16.8 µM | Potency [9] 33.5 µM | Potency [10] 20 µM | Potency [11] 39.8 µM | Potency [12] 39.8 µM | Potency [14] 100 µM | Potency [15] 70.8 µM | Potency [17] 42.6 µM | Potency [18] 13.5 µM

Source: PubChem BioAssay (NCATS)
